SMILES strings stand for the structures. Inconclusive results are not listed. Where a call stands in place of a potency, no number is given. Active and inactive are the calls of the source. The call rests on the fitted dose curve; in most records, active means well fitted curve in the direction sought with a large enough effect; inconclusive means small, poorly fitted or top-dose-only effect, or another doubt; inactive means no such curve, though single readings can be large; an effect the other way counts as inactive or inconclusive.

A short description of one experiment: S16 Schwann cell viability assay (CellTiter-Glo assay) (AID 624031).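 Further: native untransfected S16 rat Schwann cells; nearly all actives have a fitted effect of over 70% in size.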 Conditions: S16 rat Schwann cells viability, 24 h; series mostly up to 57.5 µM. The essentials:
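Cells were seeded at 500-750 per well in phenol red-free DMEM with 10% FBS and left overnight. Compounds or DMSO were pinned in, incubation ran 24 h at 37 °C/5% CO2, then CellTiter-Glo reagent was added and luminescence measured.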
(ATP-based viability assays read luminescence as a measure of living cells.)
Consider `CCc1c2c(nc3ccc(OC(=O)N4CCC(N5CCCCC5)CC4)cc13)-c1cc3c(c(=O)n1C2)COC(=O)[C@]3(O)CC`, for which the Potency result was “inactive”.
On to `Nc1[nH]c(=O)ncc1F`, for which the Potency entry was “inactive”.
Still for that read-out and setting: the entry for `CC(C)Cn1cnc2c(N)nc3ccccc3c21` is “inactive”; for `CCOC(=O)c1ccc(OC(=O)CCCCCN=C(N)N)cc1` it is “inactive”; for `COC(=O)Nc1nc2ccc(Sc3ccccc3)cc2[nH]1` it is “inactive”.
As to `NC(=O)N1c2ccccc2CC(=O)c2ccccc21`, the Potency result is “inactive”.
On to `CNS(=O)(=O)Cc1ccc2[nH]cc(CCN(C)C)c2c1`, for which the Potency result was “inactive”.
As for `COc1ncnc(NS(=O)(=O)c2ccc(N)cc2)c1OC`, the Potency entry is “inactive”.
On the same count and under the same terms, in the case of `CCCCOc1ccc(CC(=O)NO)cc1` it was “inactive”.
Consider `O=C(O)c1cccnc1`, for which the Potency result was “inactive”.
In the case of `Clc1ccccc1CN1CCc2sccc2C1`, the Potency entry is “inactive”.
In the case of `COc1ccc(-c2ccc3cc(C(=O)O)ccc3c2)cc1C12CC3CC(CC(C3)C1)C2`, the Potency entry was “inactive”.
Take `C#CCN[C@@H]1CCc2ccccc21`: the Potency entry is “inactive”.
In the case of `O=c1cc(O)c(Cl)c[nH]1`, the Potency entry is “inactive”.
For the compound `COc1cnc(NS(=O)(=O)c2ccc(N)cc2)nc1`, the Potency result was “inactive”.
`O=P(O)(O)C(O)(Cc1cccnc1)P(=O)(O)O`: the Potency entry is “inactive”.
For `CCCN[C@H]1CCc2nc(N)sc2C1`, the Potency entry is “inactive”.
With `CC(N)C12CC3CC(CC(C3)C1)C2` (centres undefined), the Potency result was “inactive”.
In the case of `CCn1cc(C(=O)O)c(=O)c2cc(F)c(N3CCNCC3)nc21`, the Potency result is “inactive”.
In the case of `COc1c(N2CCNC(C)C2)c(F)cc2c(=O)c(C(=O)O)cn(C3CC3)c12` (centres undefined), the Potency result is “inactive”.
For `O=C(O)CCn1c2c(c3ccccc31)C[C@H](NS(=O)(=O)c1ccc(F)cc1)CC2`, the Potency result was “inactive”.
Same read-out and setting: in the case of `CCOCC(O)COc1ccc(NC(=O)CC[S+](C)C)cc1` (centres undefined) it was “inactive”; in that of `CN1CCN(c2c(F)cc3c(=O)c(C(=O)O)cn4c3c2OCN4C)CC1`, “inactive”.
Consider `N[C@@H](C(=O)N[C@@H]1C(=O)N2C(C(=O)O)=C(Cl)CS[C@H]12)c1ccccc1`, for which the Potency entry was “inactive”.
Regarding `CCOC(=O)c1ccc(C#Cc2ccc3c(c2)C(C)(C)CCS3)nc1`, the Potency result is “inactive”.
For the compound `COc1cc(NS(=O)(=O)c2ccc(N)cc2)nc(OC)n1`, the Potency result was “inactive”.
Take `CCN(C)C(=O)Oc1cccc([C@H](C)N(C)C)c1`: the Potency result was “inactive”.
As to `CC(C)(C#N)c1cc(Cn2cncn2)cc(C(C)(C)C#N)c1`, the Potency entry is “inactive”.

A further experiment in a line: S16 Schwann cell PMP22 intronic element firefly luciferase assay (AID 624032). Further: nearly all actives have a fitted effect of over 30% in size. Conditions: S16 rat Schwann cells, PMP22 element FLuc, 24 h; series mostly up to 57.5 µM. The essentials: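 Luciferase reporter of PMP22 intronic-element expression in stably transfected S16 rat Schwann cells, read by ONE-Glo luminescence after 24 h compound exposure at 37 C. Activity scaled between DMSO (0%) and positive-control PTC124; concentration-effect curves quality-classified.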
As for `Nc1[nH]c(=O)ncc1F`, the Potency entry was “inactive”.
Regarding `CCOC(=O)c1ccc(OC(=O)CCCCCN=C(N)N)cc1`, the Potency entry is “inactive”.
For the compound `COC(=O)Nc1nc2ccc(Sc3ccccc3)cc2[nH]1`, the Potency result was “inactive”.
On the same count and under the same terms, the entry for `CNS(=O)(=O)Cc1ccc2[nH]cc(CCN(C)C)c2c1` is “inactive”; for `COc1ncnc(NS(=O)(=O)c2ccc(N)cc2)c1OC` it is “inactive”; for `O=C(O)c1cccnc1` it is “inactive”.
With `Clc1ccccc1CN1CCc2sccc2C1`, the Potency result is “inactive”.
Consider `C#CCN[C@@H]1CCc2ccccc21`, for which the Potency entry is “inactive”.
For `O=c1cc(O)c(Cl)c[nH]1`, the Potency result is “inactive”.
In the case of `COc1cnc(NS(=O)(=O)c2ccc(N)cc2)nc1`, the Potency entry was “inactive”.
Consider `O=P(O)(O)C(O)(Cc1cccnc1)P(=O)(O)O`, for which the Potency entry was “inactive”.
The same measure, in the same setting: the entry for `CC(N)C12CC3CC(CC(C3)C1)C2` (centres undefined) is “inactive”; for `CCn1cc(C(=O)O)c(=O)c2cc(F)c(N3CCNCC3)nc21` it is “inactive”; for `COc1c(N2CCNC(C)C2)c(F)cc2c(=O)c(C(=O)O)cn(C3CC3)c12` (centres undefined) it is “inactive”.
Same read-out and setting: the entry for `O=C(O)CCn1c2c(c3ccccc31)C[C@H](NS(=O)(=O)c1ccc(F)cc1)CC2` is “inactive”.
`CCOCC(O)COc1ccc(NC(=O)CC[S+](C)C)cc1` (centres undefined): the Potency result is “inactive”.
`CN1CCN(c2c(F)cc3c(=O)c(C(=O)O)cn4c3c2OCN4C)CC1`: the Potency entry is “inactive”.
As to `N[C@@H](C(=O)N[C@@H]1C(=O)N2C(C(=O)O)=C(Cl)CS[C@H]12)c1ccccc1`, the Potency result is “inactive”.
As for `COc1cc(NS(=O)(=O)c2ccc(N)cc2)nc(OC)n1`, the Potency entry is “inactive”.
On the same count and under the same terms, the entry for `CCN(C)C(=O)Oc1cccc([C@H](C)N(C)C)c1` is “inactive”; for `CC(C)(C#N)c1cc(Cn2cncn2)cc(C(C)(C)C#N)c1` it is “inactive”.

These data come from PubChem BioAssay (NCATS).
